Here are results for 12 compounds from PubChem BioAssay.

A short description of test [1]: HepG2 liver cancer cell viability effects, profiling panel, resazurin fluorescence, 24 h, PK04 Diversity Set (AID 1172). Note: test concentration not given here. Conditions: higher = more signal.
Test [2] is described as follows: basal S. cerevisiae growth modulation, no modifier, primary screen, OD600, strain BY4716, 24 h, basal condition (AID 1173). Conditions: OD600, 24 h, higher = more signal, called active from +8 up or from −8 down.
Test [3] in a line: MM1S myeloma cell viability, profiling panel, resazurin fluorescence, basal, 24 h, PK04 Diversity Set (AID 1174). Note: test concentration not given here. Particulars: higher = more signal, called active from +8 up or from −8 down. A general note: Resazurin is reduced to fluorescent resorufin, in cell work by metabolically active cells.
The target in test [4] is Dihydroorotate dehydrogenase (quinone), mitochondrial (Plasmodium falciparum (isolate 3D7)) (UniProt Q08210). Nature of the test: PfDHODH enzyme inhibitors, primary screen, biochemical, C-terminal His tag, absorbance 600 nm (AID 1175).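 Note: recombinant parasite enzyme with a five histidine tag at its C terminus; test concentration not given here.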 Conditions: DCIP absorbance 600 nm, higher = more signal, called active from +8 up or from −8 down.
A short description of test [5]: P. aeruginosa biofilm formation inhibitors, primary screen, strain PAO1, LB-PBS medium, absorbance 600 nm (AID 1176). Note: test concentration not given here. Conditions: P. aeruginosa PAO1 growth/biofilm, A600, 12 h; higher = more signal.
The nature of test [6]: S. cerevisiae RM11-1a growth modifiers, primary screen, strain RM11-1a, OD600, basal, 24 h (AID 1177).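 Note: cultures grown under basal conditions with no added stressor; test concentration not given here.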 Particulars: OD600, 24 h, higher = more signal, called active from +8 up or from −8 down.
Test [7] in a line: E. coli acrAB mutant growth effects, primary screen, E. coli filamentation inducers, strain DRC39, OD650, 24 h (AID 1178).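 Note: growth measured as culture turbidity by optical density at 650 nm; test concentration not given here.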 Particulars: higher = more signal, called active from +8 up or from −8 down.
Test [8] is described as follows: E. coli acrAB mutant growth effects, primary screen, E. coli filamentation inducers, strain DRC39, OD650, 48 h (AID 1179).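 Note: screen aims at cell division blockers that make cells filament.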 Particulars: E. coli DRC39 delta-acrAB growth, higher = more signal, called active from +8 up or from −8 down.
Test [9] is described as follows: RPMI8226 myeloma cell viability, profiling panel, resazurin fluorescence, basal, 24 h, PK04 Diversity Set (AID 1180).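 Note: RPMI8826 multiple myeloma cell line at 5000 cells per well; test concentration not given here.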 Conditions: higher = more signal.
In test [10] the target is E3 ubiquitin-protein ligase XIAP (Homo sapiens) (UniProt P98170). Nature of the test: XIAP binders, primary screen, biophysical, small-molecule microarray, fluorescence 635 nm (AID 1181).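 Note: score merges 667 nm emission and signal to noise over triplicate slides.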 Particulars: small-molecule microarray binding, higher = more signal.

Molecules are shown by their SMILES. Calls of active or inactive are those of the source. Unless noted, the rule behind the calls is not given here.

Chain of E3 ubiquitin-protein ligase XIAP (Homo sapiens) (P98170 whole entry, looked up): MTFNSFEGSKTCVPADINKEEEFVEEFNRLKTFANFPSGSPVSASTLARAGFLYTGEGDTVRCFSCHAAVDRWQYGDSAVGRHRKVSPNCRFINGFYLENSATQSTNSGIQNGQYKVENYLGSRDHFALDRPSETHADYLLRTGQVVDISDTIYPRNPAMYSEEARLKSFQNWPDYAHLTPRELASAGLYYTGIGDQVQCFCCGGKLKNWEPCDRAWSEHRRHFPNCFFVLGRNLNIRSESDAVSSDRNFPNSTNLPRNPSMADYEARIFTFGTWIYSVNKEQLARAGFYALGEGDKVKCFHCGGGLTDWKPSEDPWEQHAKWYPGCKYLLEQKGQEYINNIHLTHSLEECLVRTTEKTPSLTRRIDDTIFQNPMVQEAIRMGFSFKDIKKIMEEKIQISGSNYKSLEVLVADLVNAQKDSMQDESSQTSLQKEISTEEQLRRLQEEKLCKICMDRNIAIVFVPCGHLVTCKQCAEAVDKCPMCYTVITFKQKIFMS
Chain of Dihydroorotate dehydrogenase (quinone), mitochondrial (Plasmodium falciparum (isolate 3D7)) (Q08210 whole entry, looked up): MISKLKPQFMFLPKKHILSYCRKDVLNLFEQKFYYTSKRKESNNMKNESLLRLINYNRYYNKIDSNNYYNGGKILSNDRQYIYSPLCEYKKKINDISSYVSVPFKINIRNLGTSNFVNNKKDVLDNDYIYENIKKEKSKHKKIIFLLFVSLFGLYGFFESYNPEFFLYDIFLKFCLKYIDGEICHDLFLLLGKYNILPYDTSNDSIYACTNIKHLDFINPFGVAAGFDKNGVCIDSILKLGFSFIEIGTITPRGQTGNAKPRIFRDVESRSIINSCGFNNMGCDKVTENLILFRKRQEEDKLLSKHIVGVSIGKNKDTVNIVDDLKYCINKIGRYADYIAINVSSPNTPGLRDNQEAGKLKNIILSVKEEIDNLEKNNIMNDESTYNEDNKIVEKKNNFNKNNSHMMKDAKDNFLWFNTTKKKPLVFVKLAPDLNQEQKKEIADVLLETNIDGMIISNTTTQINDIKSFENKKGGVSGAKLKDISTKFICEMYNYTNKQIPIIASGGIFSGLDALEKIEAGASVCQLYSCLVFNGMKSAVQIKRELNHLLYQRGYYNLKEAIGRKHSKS

On to `COC(=O)C(CC#Cc1ccc2c(c1)[C@]1(C(=O)N2)[C@H](C(=O)NC[C@H](O)c2ccccc2)[C@H]2C(=O)O[C@H](c3ccccc3)[C@H](c3ccccc3)N2[C@@H]1c1ccc(O)cc1)C(=O)OC`, for which the z-score was 0.155 in test [1]; 0.455 (inactive) in [2]; 0.515 (inactive) in [3]; 1.05 (inactive) in test [5]; 0.518 (inactive) in test [6]; -0.196 (inactive) in test [7]. In addition, the z-score is -0.556 (inactive) in [8] and -0.464 in test [9]. Also, the results for the composite z-score in [4] and in [10] were -5.06 (inactive) and 0.076, respectively.

Regarding `CCCCC(=C=CC[C@H](O)c1ccccc1OCCO)CCO`, the z-score in test [1] was -0.259; in test [2], -1.3 (inactive); in test [3], 0.189 (inactive); in [5], 0.755 (inactive); in [6], 0.493 (inactive); in test [7], -0.295 (inactive). Besides, the results for the z-score in test [8] and in [9] were -0.224 (inactive) and -0.0336, respectively. Moreover, the composite z-score in test [4] is -0.228 (inactive); in [10], -0.223.

For the compound `COCCCNC(=O)[C@@]1(CCC(=O)OC(C)(C)C)N=C(c2ccc(OCCCO)cc2)O[C@H]1c1ccccc1`, the z-score is -0.464 in test [1]; 1.12 (inactive) in test [2]; 0.34 (inactive) in test [3]; -0.568 (inactive) in test [5]; 0.795 (inactive) in test [6]; 0.267 (inactive) in [7]. Besides, the z-score in test [8] was 1.22 (inactive); in [9], 0.137. Also, the figures for the composite z-score in test [4] and in test [10] were -1.1 (inactive) and -0.171, respectively.

For `COCCOC(=O)N1C(=O)[C@@]2(c3cc(C#CCNC(N)=O)ccc31)[C@H](C(=O)Nc1nc3ccccc3s1)[C@H]1C(=O)O[C@H](c3ccccc3)[C@H](c3ccccc3)N1[C@@H]2c1ccc(O)cc1`, the z-score in test [1] was 0.0612; in test [2], 1.1 (inactive); in [3], -0.355 (inactive); in [5] it was 0.558 (inactive); in test [6], 1.37 (inactive); in test [7], 0.0967 (inactive). Further, the z-score in test [8] is -0.211 (inactive); in test [9], -1.37. Further, the values for the composite z-score in [4] and in [10] were 0.582 (inactive) and 0.273, respectively.

For the compound `C=C(COC)C(=O)CC[C@H](OC(C)=O)c1ccc(CO)o1`, the z-score in test [1] was 0.815; in test [2], -0.111 (inactive); in test [3], 0.324 (inactive); in test [5] it was -0.517 (inactive); in [6] it was -1.28 (inactive); in test [7] it was 0.581 (inactive). In addition, the z-score in [8] is 0.117 (inactive); in [9], 0.875. Further, the figures for the composite z-score in [4] and in test [10] were -1.28 (inactive) and 0.194, respectively.

On to `C=CCOC(=O)[C@@H]1[C@H]2C(=O)O[C@H](c3ccccc3)[C@H](c3ccccc3)N2[C@H](c2ccc(OCCOC(=O)[C@H]3C[C@H]4C(=O)N[C@@H](CCCCN(C)C)C(=O)N4[C@H]3c3cccc(OCCO)c3)cc2)[C@@]12C(=O)Nc1ccccc12`, for which the z-score was 0.594 in test [1]; 0.756 (inactive) in test [2]; 0.75 (inactive) in [3]; -0.475 (inactive) in test [5]; 0.237 (inactive) in test [6]; 0.292 (inactive) in test [7]. In addition, the z-score in [8] is 0.352 (inactive); in test [9], 0.835. The values for the composite z-score in test [4] and in test [10] were 0.0193 (inactive) and -0.0102, respectively.

Consider `CCCNC(=O)[C@@]1(Sc2ccc(C)cc2)CC(=O)N(Cc2cc(C(F)(F)F)cc(C(F)(F)F)c2)[C@@H]1c1ccc(CO)cc1`, for which the z-score was -0.258 in test [1]; -0.265 (inactive) in test [2]; 0.905 (inactive) in test [3]; 0.366 (inactive) in test [5]; -0.977 (inactive) in test [6]; 0.484 (inactive) in test [7]. For the same compound, the z-score in test [8] is -0.0429 (inactive); in [9], 0.18. The figures for the composite z-score in test [4] and in test [10] were -0.756 (inactive) and -0.127, respectively.

For the compound `COCCOC(=O)N1C(=O)[C@@]2(c3cc(C#CC4=CCCCC4)ccc31)[C@H](C(=O)N1CCCCCCC1)[C@H]1C(=O)O[C@H](c3ccccc3)[C@H](c3ccccc3)N1[C@@H]2c1ccccc1OCCO`, the z-score in test [1] is 1.84; in test [2] it was 0.615 (inactive); in test [3], 0.209 (inactive); in test [5], 0.526 (inactive); in test [6], 0.511 (inactive); in [7], -0.294 (inactive). For the same compound, the z-score in [8] is -1.14 (inactive); in test [9], 0.185. In addition, the composite z-score in test [4] was -0.434 (inactive); in test [10], -0.0244.

As to `[N-]=[N+]=Nc1ccccc1C[C@]1(C(N)=O)COC(c2ccc(OCCCO)cc2)=N1`, the z-score in test [1] is 0.978; in [2] it was -0.0745 (inactive); in test [3] it was 0.157 (inactive); in test [5], 0.398 (inactive); in [6] it was -0.762 (inactive); in test [7], 0.578 (inactive). In addition, the z-score in test [8] is -0.364 (inactive); in test [9], 0.177. Besides, the composite z-score in test [4] is -0.265 (inactive); in test [10], 0.396.

Take `CCCCCCCCCCC(O)C1C=CC2C(=O)N(C)C(=O)C2N1Nc1ccccc1` (stereo not given): the z-score was -1.83 in test [1]; 0.27 (inactive) in test [2]; -1.49 (inactive) in test [3]; 1.58 (inactive) in test [5]; 1.35 (inactive) in [6]; -0.483 (inactive) in test [7]. Further, the z-score is -0.54 (inactive) in test [8] and -1.33 in test [9]. In addition, the results for the composite z-score in test [4] and in test [10] were -0.205 (inactive) and 0.192, respectively.

Consider `COc1cc(Cc2cc3c(c(CCc4ccccc4)n2)[Si](C(C)C)(C(C)C)O[C@H]3c2ccccc2)cc(OC)c1OC`, for which the z-score in [1] is -0.877; in test [2], -17.2 (active); in [3], -0.489 (inactive); in [5] it was 0.113 (inactive); in test [6], -0.234 (inactive); in test [7], -0.264 (inactive). The z-score is -0.65 (inactive) in test [8] and -0.163 in test [9]. Also, the composite z-score in [4] is -0.435 (inactive); in test [10] it was 0.355.

`Cc1ccc(S(=O)(=O)N2[C@@H](c3ccccc3)C(C(=O)O)=C[C@H]2C(C)(C)C)cc1`: the z-score was -0.809 in test [1]; -0.535 (inactive) in test [2]; -0.912 (inactive) in [3]; 0.257 (inactive) in test [5]; -1.13 (inactive) in [6]; -0.773 (inactive) in [7]. Moreover, the z-score in [8] was -0.0408 (inactive); in [9], -2.03. Further, the composite z-score in [4] was 0.0392 (inactive); in test [10], -0.18.
